Rows were chosen to be rich in hits. Some 2.4% of all compounds tested hit in one or more screens of this group.
D2 PAM-1 = human D2 receptor positive allosteric modulation | P14416 | DiscoveRx D2 beta-arrestin cells, luminescence, 90 min; 100% = 57 uM dopamine signal | potentiation, % (test concentration not listed) | 0.23% of 360,000 active | AID 624464; in the data active = potentiation above about 50%; inconclusive = mostly about 30% to 49%
Target sequence (P14416 whole entry, looked up): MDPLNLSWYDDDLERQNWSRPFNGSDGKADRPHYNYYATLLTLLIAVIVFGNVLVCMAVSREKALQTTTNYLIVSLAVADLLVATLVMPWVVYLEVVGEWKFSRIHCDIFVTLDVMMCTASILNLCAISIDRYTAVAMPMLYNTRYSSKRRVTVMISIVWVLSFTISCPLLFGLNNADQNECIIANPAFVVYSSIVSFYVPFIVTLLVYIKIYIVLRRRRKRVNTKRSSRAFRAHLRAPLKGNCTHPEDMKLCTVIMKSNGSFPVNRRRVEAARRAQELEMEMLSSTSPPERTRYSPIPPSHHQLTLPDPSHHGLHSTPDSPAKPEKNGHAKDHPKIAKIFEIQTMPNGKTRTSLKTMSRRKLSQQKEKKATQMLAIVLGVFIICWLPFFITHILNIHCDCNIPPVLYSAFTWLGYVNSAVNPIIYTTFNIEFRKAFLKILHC
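PathHunter beta-arrestin assay in DiscoveRx D2 cells. Compounds were added with an EC20 of dopamine (50 nM final) for 90 min at 37 deg C. Luminescence was read 1 h after detection reagent, with 57 uM dopamine as the EC100 control.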
D2 ag-1 = D2 dopamine receptor (human) agonism | P14416 | HEK293 T-REx D2 cells, calcium flux agonist mode | activation, % at 2 µM | 0.53% of 340,000 active | AID 485358;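 active = activation over 3 SD above normal in the single-dose calcium agonist read, cut at about 30% in these data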; also: 0% is about no effect
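Calcium-flux readout, 1 cycle/sec over 180 s following compound pin transfer, in inducible HEK293 Trex D2 cells (force-coupled); dopamine controls included. Positive calcium responses during this window marked compounds as potential agonists.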
D2 PAM-2 = positively modulates the human D2 dopamine receptor allosterically; HEK293 T-REx D2, calcium flux, EC20 dopamine potentiation; potentiation, % at 10 µM; P14416; 0.34% of 340,000 active;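 active = potentiation over 3 SD above the plate norm, cut at about 30% in these data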; also: 0% is about no effect
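Using a no-wash calcium dye in inducible, force-coupled HEK293 Trex cells expressing D2, we tracked fluorescence each second for 180 s after compound, then for 180 s after EC20 dopamine to detect augmented signalling.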
D2 ag-2 = human D2 receptor agonism in beta-arrestin assay; P14416; DiscoveRx PathHunter D2 beta-arrestin, luminescence, 90 min; 100% = 57 uM dopamine signal; activation, % (no concentration beside the values); 0.084% of 360,000 active; AID 624465; in the data active = activation above about 40%; inconclusive = between about 15% and that limit
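Agonist mode: compounds alone added to overnight-plated D2 PathHunter cells for 90 min at 37 C, with 57 uM final dopamine (EC100) defining full response. Beta-arrestin recruitment detected by chemiluminescent reagent, read after 1 h at ambient temperature.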
D2 antag = antagonists of human D2 dopamine receptor; inhibition, % at 10 µM; HEK293 TREx D2 cells, calcium flux, dopamine EC80; 2% of 340,000 active; AID 485344; P14416; in the data active = inhibition above about 30%; inactive = below that, where a call was filed; also: 0% is about no effect
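Compounds are added to dye-loaded, induced HEK293 T-REx cells coupled to calcium release via D2; after a 3 min kinetic read an EC80 dopamine stimulus is given and fluorescence is recorded for 3 more min.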
Starred values were filed as active, the others as inactive; ? = inconclusive; nt = no result given.

SMILES	D2 PAM-1	D2 ag-1	D2 PAM-2	D2 ag-2	D2 antag
COC(=O)C(Cc1ccccc1)NC(=O)CCNC(=O)c1ccc(Br)cc1 (centres undefined)	-5	nt	40*	-1	nt
CCN(C(=O)CCS(=O)(=O)c1cc2[nH]c(=O)c(=O)[nH]c2cc1C)c1ccccc1	nt	1	2	nt	nt
CCC1Oc2ccc(C)cc2N(CC(=O)N2CCN(c3ccccc3OC)CC2)C1=O (centres undefined)	nt	0	5	nt	nt
Nn1c(SCC(=O)Nc2ccc3c(c2)OCO3)nnc1C1CCCCC1	0	-1	7	-4	31*
Nc1ccc(C(=O)N2CCN(S(=O)(=O)c3ccc(Br)cc3)CC2)cc1[N+](=O)[O-]	16	1	2	1	35*
CC(C)(C)c1ccc(/C=N/NC(=O)c2ccccn2)cc1	-6	1	-14	-4	3
CC(=O)N1CCN(C(=O)c2cc(S(=O)(=O)N3CCN(c4ccccc4)CC3)ccc2Cl)CC1	?	0	49*	-4	5
O=C(NCc1ccc(F)cc1)c1ccc(CSc2nc3ccncc3n2Cc2ccc(F)cc2)cc1	nt	1	3	nt	nt
CNc1nc(C)nc(-n2nc(C)cc2C)n1	-3	0	-4	-5	35*
COc1cccc(-n2cc(C(=O)Nc3cc(C)c(Cl)cc3OC)c3ccccc3c2=O)c1	nt	0	6	nt	nt
O=C(Nc1ccc(Br)cc1)c1ccc2ncsc2c1	-13	0	-27	1	36*
COc1ccc(-n2cc(C(=O)N(CCN(C)C)Cc3ccccc3)c3ccccc3c2=O)cc1	nt	1	-7	nt	nt
Cc1c(O)c(CN2CCCCC2)cc2c1oc(=O)c1ccccc12	-52	-1	-13	-2	66*
O=C(NCC1CCCO1)C(=O)NCC(c1ccco1)N1CCN(c2ccccc2)CC1 (centres undefined)	-8	35*	-6	14	20
CC(=O)c1ccc(NC(=O)c2cn(-c3ccccc3)nc2-c2ccc(Br)cc2)cc1	nt	1	-1	nt	nt
COc1ccc(-c2nc(CSCC(=O)N3CCc4ccccc4C3)c(C)o2)cc1OC	-10	0	22	-7	45*
COc1ccc(NC2=C(C(C)=O)C(c3ccc(N(C)C)cc3)C(C(C)=O)C(C)(O)C2)cc1 (centres undefined)	51*	0	1	-4	-1
Cc1c(Br)c([N+](=O)[O-])nn1C(C)C(=O)Nc1ccc2c(c1)OCO2 (centres undefined)	-13	0	4	-2	40*
CCN1C(=O)/C(=C/C=C2/Sc3ccc4ccccc4c3N2CCO)SC1=S	-4	0	-1	-2	6
CC(=O)c1cccc(NC(=O)C(C)n2c(=O)cc(-c3ccccc3)c3c(C)nn(C)c32)c1 (centres undefined)	nt	0	16	nt	nt
COc1cc(NC(=O)c2cc(-c3cccc(Cl)c3)on2)c(OC)cc1Cl	nt	0	1	nt	nt
Cc1ccc(C)c(N2N=C(C(=O)O)CCC2=O)c1	-2	0	-8	1	6
Cc1cccc(CNC(=O)C2CCC(=O)N(C3CC3)C2)c1 (centres undefined)	-4	0	52*	-1	0
CCC(=O)Nc1ccccc1-c1nc2ccccc2n(CC(=O)c2ccc(C)cc2)c1=O	nt	0	nt	nt	nt
O=C(c1ccc2c(c1)OCCO2)C1CCN(C(=O)Nc2ccc(F)cc2)CC1	0	0	1	2	-8
SMILES	D2 PAM-1	D2 ag-1	D2 PAM-2	D2 ag-2	D2 antag
COc1c(C)cc(S(=O)(=O)NCCc2c(C)[nH]c3ccccc23)c(C)c1C	nt	1	-3	nt	nt
Cc1cccc2cc(CN(Cc3cccs3)C3(c4nnnn4C4CCCC4)CCCC3)c(=O)[nH]c12	-5	1	7	-2	77*
CCc1ccc(S(=O)(=O)Nc2ccc(N3CCN(C)CC3)cc2)cc1	-23	1	-20	1	75*
COc1ccc(C(=O)NCc2cccnc2)cc1Br	-7	1	-5	-2	-2
CC1=C(c2ccc(C(C)C)cc2)S(=O)(=O)N=C1N1CCN(c2ccccc2F)CC1	nt	-1	2	nt	nt
CC(=O)Nc1ccc(C(=O)COC(=O)c2cccs2)c(F)c1	3	0	1	-2	35*
Cc1cccc(OCC(=O)NCc2ccc3c(c2)CCN3C(=O)c2ccccc2)c1	nt	1	2	nt	nt
O=C1CCCc2cc(S(=O)(=O)NCC3CCC(C(=O)Nc4ccc(Cl)cc4)CC3)ccc2N1 (centres undefined)	nt	0	2	nt	nt
CC(C)Sc1oc(-c2ccco2)nc1S(=O)(=O)c1ccccc1	-15	-3	-3	-3	33*
O=C(O)c1ccc2c(c1)NC(=O)C(N1CCCC1)S2 (centres undefined)	-9	1	-11	-2	10
COc1ccc(C2=Nc3ccccc3N(CC(=O)Nc3cccc(C(C)=O)c3)C(=O)C2)cc1	nt	0	4	nt	nt
O=C1CC(N2CCN(c3ccccc3)CC2)C(=O)N1c1cccc(Br)c1 (centres undefined)	-4	1	37*	-6	2
Fc1cccc(Cc2noc(CN3CCOCC3)n2)c1	-11	0	-6	-4	8
COc1ccc(NC(=O)N2CCC(C(=O)c3ccc4c(c3)OCCO4)CC2)cc1	-4	-1	33*	-2	7
COc1ccc(C(=O)N/C(=C\c2ccc([N+](=O)[O-])cc2)C(=O)NC(CCSC)C(=O)O)cc1 (centres undefined)	1	18	-4	0	35*
CCCS(=O)(=O)N1CCCC(C(=O)NCCCN2CCN(c3ccccc3F)CC2)C1 (centres undefined)	-19	69*	-19	14	38*
CC(S(=O)(=O)c1ccccc1)S(=O)(=O)c1ccccc1	-7	nt	nt	-7	nt
CCOc1ccc(OCC)c2sc(C)nc12	-7	-2	37*	-4	-23
CCN(C(=O)CN1C(=O)COc2ccc(S(=O)(=O)N3CCOCC3)cc21)c1cccc(C)c1	nt	2	1	nt	nt
CCn1c(SCc2cccc(Br)c2)nnc1-c1nonc1NC(C)=O	nt	nt	6	nt	nt
CCCn1c(N)c(Sc2ccccc2)c(=O)n(CCC)c1=O	1	0	-8	-1	49*
COc1ccccc1N1CCN(c2ncnc3c2nnn3C)CC1	nt	-5	-2	nt	nt
CCOC(=O)C1C(=O)C=C(/C=C/c2ccc(N(C)C)cc2)CC1c1ccccc1 (centres undefined)	4	52*	-10	1	33*
Cc1nn(Cc2ccccc2)c(C)c1/C=N/NC(=O)CNc1cccc(C(F)(F)F)c1	-10	2	2	14	8
CCc1c(O)nc(SCC(=O)N(CC)CC)[nH]c1=O	3	-1	0	-2	34*
Cc1ccc(C)c(Nc2c(F)c(F)c(F)c(F)c2C(=O)O)c1	13	0	32*	4	-2
Cc1ccc(NC(=O)Cn2nc(C(F)(F)F)c3c2CCC3)cc1C	nt	-1	4	nt	nt
CCCc1nc2c(=O)n(C)c(=O)nc-2n(C)n1	30	0	-2	54*	-6
Cc1nn(C(=O)c2ccccc2)c(C)c1Sc1ccc(Cl)cc1	nt	0	-5	nt	nt
O=C(CN1CCN(c2ccc([N+](=O)[O-])cc2Cl)CC1)N1CCOCC1	1	0	-4	-1	-9

Screens (PubChem BioAssay)
